Data as given in article PMC5540273 (PLoS ONE, 2017).

test system: TGFBR1; settings: concentration: 1 μM, replicates: in singlicate; n = 1
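Further: KINOMEscan kinase panel screen.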

SMILES | %Inh [%]
CSc1cccc2c(-c3ccncn3)c(-c3ccc(F)cc3)nn12 [GW514786] | 28
c1ccc(Oc2ccc(Nc3ccnc4cc(-c5ccc(CNCCN6CCOCC6)o5)ccc34)cc2)nc1 [GW567145] | 0
Nc1ncnc2c1nc(-c1ccccc1)n2-c1ccccc1 [SKF-97293] | 9
Cl.c1ccc(-c2ccc3c(Nc4ccc5[nH]ccc5c4)ccnc3c2)nc1 [GW440138] | 53
Cl.NC(=O)c1cccc(Nc2nccc(Nc3ccc(Oc4c(Cl)cccc4Cl)c(Cl)c3)n2)c1 [GW659009] | 0
Cc1occc1-c1ncc(OC[C@@H](N)Cc2c[nH]c3ccccc23)cc1-c1ccc2[nH]nc(C)c2c1.O=C(O)C(F)(F)F [GSK682037] | 0
Cc1ccc(C(=O)N2CC[C@@H](O)C2)cc1-n1c(C)cc(OCc2ccc(F)cc2F)c(Br)c1=O | 16
Oc1cc(Nc2ccnc3cc(I)ccc23)ccc1F [GW552771] | 62
c1ccc(-c2n[nH]cc2Nc2ccnc3ccccc23)nc1 [GW694077] | 5
CC(C)c1nc(-c2cccc(NS(=O)(=O)c3c(F)cccc3F)c2F)c(-c2ccnc(Nc3ccc(N4CCOCC4)nc3)n2)s1 [GSK2008607] | 86
Cn1cc(-c2[nH]c3cc(NC(=O)[C@H](N)C4CCCCC4)cc4c3c2C=NNC4=O)cn1 | 0
C[C@@H](Oc1cc(-n2cnc3cc(-c4ccnc(NCCS(C)(=O)=O)c4)ccc32)sc1C(N)=O)c1ccccc1Cl [GSK907232] | 5

test system: TGFBR2; settings: concentration: 1 μM, replicates: in singlicate; n = 1

SMILES | %Inh [%]
Cn1cc(-c2ccc3c(c2)CCN3C(=O)Cc2cccc(Cl)c2)c2c(N)ncnc21 [GSK2606590] | 0
COc1ccc(-c2coc3ccc(-c4nnc(SCc5ccc(OC)c(C(F)(F)F)c5)o4)cc23)cc1 | 25
CCS(=O)(=O)c1ccc(OC)c(Nc2nccc(-c3c(-c4cccc(NC(=O)c5c(F)cccc5F)c4)nn4ncccc34)n2)c1 [GSK326180] | 0
O=C(Nc1cccc(-c2nn3ccccc3c2-c2ccnc(Nc3cccc(C(F)(F)F)c3)n2)c1)c1c(F)cccc1F [GSK292658] | 0
NCCCC(NC(=O)c1cc(Br)c(-c2ccnc3[nH]ccc23)s1)c1ccccc1.O=C(O)C(F)(F)F.O=C(O)C(F)(F)F (stereo not shown) [GSK1287544] | 0
CC(=O)Nc1nc2cnc(Nc3cc(NC(=O)c4cccc(C5(C#N)CC5)c4Cl)ccc3C)nc2s1 | 0
COc1ccc(CNC(=O)NC2CCN(c3ccnc(Nc4ccc(F)cc4)n3)CC2)cc1 [GSK1379788] | 0
Clc1ccc(-c2nn3ncccc3c2-c2ccnc(Nc3ccc4c(c3)OCCO4)n2)cc1 [GW829116] | 23
CC(C)(C)c1ccc2nccc(Nc3cccc(O)c3)c2c1 [GW856795] | 88
COc1cc(Nc2nccc(N3CCC(NC(=O)Nc4cccc(C(C)=O)c4)C3)n2)cc(OC)c1OC (stereo not shown) [GSK1379753] | 0
COc1cc(Nc2nccc(-c3c(-c4cccc(NC(=O)c5c(F)cccc5F)c4)nn4ccccc34)n2)cc(OC)c1OC [GSK323521] | 17
COc1cccc(NC(=O)NC2CCN(c3ccnc(Nc4cc(OC)c(OC)c(OC)c4)n3)C2)c1 (stereo not shown) [GSK1379763] | 0
O=C(O)C(F)(F)F.O=C(O)C(F)(F)F.O=c1[nH]ccc2nc(N[C@@H]3CCCNC3)nc(Nc3ccc(S(=O)(=O)N4CCOCC4)cc3)c12 [GSK2177277] | 0
CCCCc1nn2ncccc2c1-c1ccnc(Nc2ccc(N3CCN(C)CC3)cc2)n1 [GW684941] | 91
CN(c1ccc(NC(=O)Nc2cc(C(F)(F)F)ccc2F)cc1)c1ccnc(Nc2ccc(S(N)(=O)=O)cc2)n1 [GW809893] | 6
Nc1ncc(-c2cccnc2)c2scc(-c3ccc4c(c3)CCN4C(=O)Cc3ccccc3)c12 [GSK683281] | 0
Cc1ccc(C(=O)Nc2ccc(Nc3ccnc4cc(-c5nccs5)ccc34)cc2O)cc1.Cl [GW494702] | 0
COc1cc(Nc2nccc(N3CCC(NC(=O)c4cc5ccccc5s4)C3)n2)cc(OC)c1OC (stereo not shown) [GSK1379760] | 0
O=C(Nc1cccc(-c2nn3ccccc3c2-c2ccnc(Nc3cccc(F)c3)n2)c1)c1c(F)ccc(F)c1Cl [GSK357952] | 19

SMILES | %Inh [%]
CN(C)Cc1ccc(-c2ccc3c(Nc4ccc(Oc5ccccn5)cc4)ccnc3c2)o1 [GW567148] | 0
CNC(=O)c1ccccc1Nc1nc(Nc2ccc(N3CCOCC3)cc2)ncc1Cl.Cl [GSK1576028] | 0
Cl.Cl.NCC(NC(=O)c1cc(-c2ccccc2)c(-c2ccnc3[nH]ccc23)s1)c1ccccc1 (stereo not shown) [GSK1321561] | 0
COc1ccc(Nc2nccc(N3CCC(NC(=O)Nc4cccc(OC)c4)C3)n2)cc1 (stereo not shown) [GSK1379742] | 9
COC(=O)Nc1nc2cc(Oc3ccc(NC(=O)Nc4cc(C(F)(F)F)ccc4F)cn3)ccc2[nH]1.Cl.Cl [GW681170] | 0
O=C(Nc1n[nH]c2cc(-c3ccoc3)ccc12)C1CC1 [SB-738481] | 0
CSc1cccc2c(-c3ccncn3)c(-c3ccc(F)cc3)nn12 [GW514786] | 24
c1ccc(Oc2ccc(Nc3ccnc4cc(-c5ccc(CNCCN6CCOCC6)o5)ccc34)cc2)nc1 [GW567145] | 0
Nc1ncnc2c1nc(-c1ccccc1)n2-c1ccccc1 [SKF-97293] | 4
Cl.c1ccc(-c2ccc3c(Nc4ccc5[nH]ccc5c4)ccnc3c2)nc1 [GW440138] | 4
Cl.NC(=O)c1cccc(Nc2nccc(Nc3ccc(Oc4c(Cl)cccc4Cl)c(Cl)c3)n2)c1 [GW659009] | 29
Cc1occc1-c1ncc(OC[C@@H](N)Cc2c[nH]c3ccccc23)cc1-c1ccc2[nH]nc(C)c2c1.O=C(O)C(F)(F)F [GSK682037] | 0
Cc1ccc(C(=O)N2CC[C@@H](O)C2)cc1-n1c(C)cc(OCc2ccc(F)cc2F)c(Br)c1=O | 0
Oc1cc(Nc2ccnc3cc(I)ccc23)ccc1F [GW552771] | 99.9
c1ccc(-c2n[nH]cc2Nc2ccnc3ccccc23)nc1 [GW694077] | 56
CC(C)c1nc(-c2cccc(NS(=O)(=O)c3c(F)cccc3F)c2F)c(-c2ccnc(Nc3ccc(N4CCOCC4)nc3)n2)s1 [GSK2008607] | 77
Cn1cc(-c2[nH]c3cc(NC(=O)[C@H](N)C4CCCCC4)cc4c3c2C=NNC4=O)cn1 | 66
C[C@@H](Oc1cc(-n2cnc3cc(-c4ccnc(NCCS(C)(=O)=O)c4)ccc32)sc1C(N)=O)c1ccccc1Cl [GSK907232] | 0
